Reference: the supplement of paper PMC10849652
The full data set covers some 8,800 targets. This sample favours those with a hit. About 0.5% of all pairs of compound and target were hits. A number with no mark means an inactive call.

How the values were obtained:
Experiment in all cases: log2 fold change, soluble protein after heating vs DMSO (PISA); higher = thermal stabilisation; K562 lysate, 10 uM; active = over 0.2 and 3.5 SD of the protein, either way, in both replicates (recomputed)
[1] = compound: CCCS(=O)(=O)Nc1ccc(F)c(C(=O)c2c[nH]c3ncc(-c4ccc(Cl)cc4)cc23)c1F [vemurafenib]
Method in brief: (§1)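 Thermal stability, expressed as log-two fold change relative to solvent controls, is given from duplicates. Crude K562 extract in PBS pH 7.4 with 1 mM MgCl2, at 1 mg/mL protein, was treated with 10 μM compound for 30 min and heated in aliquots for 3 min across 48°C-58°C. After pooling, adjustment to 0.5% NP-40 at 4°C and centrifugation at 21,000xg for 90 min, supernatant protein was measured by TMTpro 16plex LC-MS/MS with channel sums equalised.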

[2] = compound: CCCS(=O)(=O)Nc1ccc(F)c(C(=O)c2c[nH]c3ncc(Cl)cc23)c1F
Method in brief: as §1

[3] = compound: CCN(CCCOc1ccc2c(Nc3cc(CC(=O)Nc4cccc(F)c4)[nH]n3)ncnc2c1)CCOP(=O)(O)O [barasertib]
Method in brief: as §1

[4] = compound: CC[C@@H]1C(=O)N(C)c2cnc(Nc3ccc(C(=O)NC4CCN(C)CC4)cc3OC)nc2N1C1CCCC1
Method in brief: as §1

[5] = compound: CC[C@@H]1C(=O)N(C)c2cnc(Nc3ccc(C(=O)N[C@H]4CC[C@H](N5CCN(CC6CC6)CC5)CC4)cc3OC)nc2N1C(C)C [volasertib]
Method in brief: as §1

[6] = compound: CCn1c(C(=O)N(C2CC2)C2CC2)cc2c3c(ncn3C)c(Nc3cc(C)n(C)n3)nc21
Method in brief: as §1

[7] = compound: CCn1cc(-c2ccnc3[nH]c(-c4cccc(CN(C)C)c4)cc23)c(-c2ccc(NC(=O)N(C)C)cc2)n1
Method in brief: as §1

[8] = compound: CN1CCC(CNc2ccc3ncc(-c4cccc(OC(F)(F)F)c4)n3n2)CC1
Method in brief: as §1

[9] = compound: CN1CCN(CCOc2cc(OC3CCOCC3)c3c(Nc4c(Cl)ccc5c4OCO5)ncnc3c2)CC1 [saracatinib]
Method in brief: as §1

[10] = compound: CN1CCN(c2nc(C3=C(c4c[nH]c5ccccc45)C(=O)NC3=O)c3ccccc3n2)CC1 [sotrastaurin]
Method in brief: as §1

Sequence of UniProt P55263 (P55263 whole entry, looked up): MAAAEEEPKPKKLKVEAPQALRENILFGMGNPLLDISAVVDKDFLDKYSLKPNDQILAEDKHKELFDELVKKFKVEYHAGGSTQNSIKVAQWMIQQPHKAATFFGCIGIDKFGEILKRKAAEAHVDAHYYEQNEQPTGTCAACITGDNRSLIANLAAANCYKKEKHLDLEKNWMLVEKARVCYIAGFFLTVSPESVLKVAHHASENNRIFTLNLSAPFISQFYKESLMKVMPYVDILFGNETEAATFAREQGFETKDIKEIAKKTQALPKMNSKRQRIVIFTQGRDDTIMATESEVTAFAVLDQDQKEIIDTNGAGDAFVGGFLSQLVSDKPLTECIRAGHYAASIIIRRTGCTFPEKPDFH
Sequence of UniProt Q6NXT1 (Q6NXT1 whole entry, looked up): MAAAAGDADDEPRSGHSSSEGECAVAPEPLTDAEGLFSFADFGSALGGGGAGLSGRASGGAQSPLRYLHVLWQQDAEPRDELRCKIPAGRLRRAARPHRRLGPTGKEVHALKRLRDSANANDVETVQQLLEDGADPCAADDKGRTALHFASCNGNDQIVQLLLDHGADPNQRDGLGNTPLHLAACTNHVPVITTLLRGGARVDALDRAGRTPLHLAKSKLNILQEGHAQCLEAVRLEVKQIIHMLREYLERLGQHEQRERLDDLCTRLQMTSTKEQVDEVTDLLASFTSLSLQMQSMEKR
Sequence of UniProt O43182 (O43182 whole entry, looked up): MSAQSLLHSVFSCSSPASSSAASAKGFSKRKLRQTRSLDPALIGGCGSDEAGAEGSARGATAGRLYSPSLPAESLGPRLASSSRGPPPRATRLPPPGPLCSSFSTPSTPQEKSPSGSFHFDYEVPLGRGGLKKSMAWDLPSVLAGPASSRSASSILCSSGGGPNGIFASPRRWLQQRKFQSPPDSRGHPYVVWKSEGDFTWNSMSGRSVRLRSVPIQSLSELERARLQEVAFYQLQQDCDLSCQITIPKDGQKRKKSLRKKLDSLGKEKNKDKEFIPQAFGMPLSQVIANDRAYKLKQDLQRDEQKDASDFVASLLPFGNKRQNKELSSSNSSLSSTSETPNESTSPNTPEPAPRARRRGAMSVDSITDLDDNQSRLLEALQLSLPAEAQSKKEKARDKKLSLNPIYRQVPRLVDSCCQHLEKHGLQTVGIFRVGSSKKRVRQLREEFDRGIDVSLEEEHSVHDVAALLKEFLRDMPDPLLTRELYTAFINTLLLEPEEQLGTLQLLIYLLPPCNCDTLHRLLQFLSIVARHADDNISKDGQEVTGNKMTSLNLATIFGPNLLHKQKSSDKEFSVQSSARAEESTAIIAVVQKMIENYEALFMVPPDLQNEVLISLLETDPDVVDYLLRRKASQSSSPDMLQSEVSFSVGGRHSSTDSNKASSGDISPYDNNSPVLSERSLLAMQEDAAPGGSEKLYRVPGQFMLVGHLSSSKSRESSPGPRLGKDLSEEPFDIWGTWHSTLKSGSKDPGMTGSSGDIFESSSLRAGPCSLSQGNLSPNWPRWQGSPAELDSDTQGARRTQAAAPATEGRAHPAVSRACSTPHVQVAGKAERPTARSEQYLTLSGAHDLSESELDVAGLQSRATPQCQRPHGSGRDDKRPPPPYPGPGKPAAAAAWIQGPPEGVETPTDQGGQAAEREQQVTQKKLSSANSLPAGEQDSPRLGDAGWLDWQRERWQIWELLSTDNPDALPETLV
Sequence of UniProt Q01432 (Q01432 whole entry, looked up): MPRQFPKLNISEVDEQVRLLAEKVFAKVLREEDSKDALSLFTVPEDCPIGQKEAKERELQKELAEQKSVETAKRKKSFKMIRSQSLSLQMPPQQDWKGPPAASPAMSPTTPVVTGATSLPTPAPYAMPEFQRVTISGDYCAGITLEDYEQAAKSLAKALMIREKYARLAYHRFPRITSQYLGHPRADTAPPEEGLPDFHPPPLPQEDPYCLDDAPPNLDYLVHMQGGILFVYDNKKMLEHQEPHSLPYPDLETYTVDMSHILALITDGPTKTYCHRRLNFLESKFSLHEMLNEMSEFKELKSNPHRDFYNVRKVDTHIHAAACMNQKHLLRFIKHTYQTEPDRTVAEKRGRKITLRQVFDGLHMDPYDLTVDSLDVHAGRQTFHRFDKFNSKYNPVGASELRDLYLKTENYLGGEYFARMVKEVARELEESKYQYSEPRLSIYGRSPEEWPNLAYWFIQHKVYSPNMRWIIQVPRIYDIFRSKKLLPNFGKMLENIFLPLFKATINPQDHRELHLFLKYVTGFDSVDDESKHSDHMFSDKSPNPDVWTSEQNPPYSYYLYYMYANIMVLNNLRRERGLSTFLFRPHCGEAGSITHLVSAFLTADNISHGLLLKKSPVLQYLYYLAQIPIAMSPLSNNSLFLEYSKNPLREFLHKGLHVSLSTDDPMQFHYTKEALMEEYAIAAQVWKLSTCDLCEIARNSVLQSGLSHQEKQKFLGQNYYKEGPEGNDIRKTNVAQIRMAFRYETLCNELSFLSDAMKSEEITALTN
Sequence of UniProt P16219 (P16219 whole entry, looked up): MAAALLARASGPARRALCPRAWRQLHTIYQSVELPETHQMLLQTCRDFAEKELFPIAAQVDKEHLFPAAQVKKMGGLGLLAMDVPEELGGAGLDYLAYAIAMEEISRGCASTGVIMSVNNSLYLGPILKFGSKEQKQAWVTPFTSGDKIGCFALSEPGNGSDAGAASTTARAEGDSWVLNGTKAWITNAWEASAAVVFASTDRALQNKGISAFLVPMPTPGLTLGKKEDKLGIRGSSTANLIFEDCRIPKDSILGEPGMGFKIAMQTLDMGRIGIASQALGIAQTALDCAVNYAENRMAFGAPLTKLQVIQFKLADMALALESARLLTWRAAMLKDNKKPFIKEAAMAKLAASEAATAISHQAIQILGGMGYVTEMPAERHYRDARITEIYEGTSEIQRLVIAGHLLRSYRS
Sequence of UniProt P42684 (P42684 whole entry, looked up): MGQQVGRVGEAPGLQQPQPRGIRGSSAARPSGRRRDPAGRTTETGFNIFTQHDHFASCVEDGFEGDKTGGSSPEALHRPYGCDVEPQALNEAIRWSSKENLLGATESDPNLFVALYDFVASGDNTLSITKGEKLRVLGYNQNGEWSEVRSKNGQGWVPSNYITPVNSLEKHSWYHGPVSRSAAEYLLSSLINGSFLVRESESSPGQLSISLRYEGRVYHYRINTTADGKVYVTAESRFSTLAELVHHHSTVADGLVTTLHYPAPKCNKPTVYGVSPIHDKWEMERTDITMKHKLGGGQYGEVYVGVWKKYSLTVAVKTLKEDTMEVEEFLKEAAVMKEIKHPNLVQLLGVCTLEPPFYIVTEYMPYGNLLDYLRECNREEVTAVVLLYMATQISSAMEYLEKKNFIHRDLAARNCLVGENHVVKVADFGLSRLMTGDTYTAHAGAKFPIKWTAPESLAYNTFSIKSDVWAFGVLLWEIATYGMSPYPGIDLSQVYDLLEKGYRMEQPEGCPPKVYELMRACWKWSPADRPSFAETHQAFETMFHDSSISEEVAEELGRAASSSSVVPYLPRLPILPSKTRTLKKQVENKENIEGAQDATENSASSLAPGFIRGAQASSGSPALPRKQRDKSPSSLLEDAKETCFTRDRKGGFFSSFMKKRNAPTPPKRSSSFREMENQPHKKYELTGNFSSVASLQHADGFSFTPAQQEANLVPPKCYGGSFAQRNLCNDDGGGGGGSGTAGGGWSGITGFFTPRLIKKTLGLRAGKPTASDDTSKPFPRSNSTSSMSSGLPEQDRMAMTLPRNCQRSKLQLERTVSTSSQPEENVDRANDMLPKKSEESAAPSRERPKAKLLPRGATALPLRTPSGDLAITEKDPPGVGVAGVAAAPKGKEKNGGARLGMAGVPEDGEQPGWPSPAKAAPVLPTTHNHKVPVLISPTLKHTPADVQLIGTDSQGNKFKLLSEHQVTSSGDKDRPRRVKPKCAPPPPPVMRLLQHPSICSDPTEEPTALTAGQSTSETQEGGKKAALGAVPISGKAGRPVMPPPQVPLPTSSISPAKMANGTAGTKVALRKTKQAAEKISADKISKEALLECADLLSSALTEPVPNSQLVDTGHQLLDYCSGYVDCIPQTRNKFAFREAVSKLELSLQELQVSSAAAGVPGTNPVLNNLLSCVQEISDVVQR
Sequence of UniProt Q9NWX5 (Q9NWX5 whole entry, looked up): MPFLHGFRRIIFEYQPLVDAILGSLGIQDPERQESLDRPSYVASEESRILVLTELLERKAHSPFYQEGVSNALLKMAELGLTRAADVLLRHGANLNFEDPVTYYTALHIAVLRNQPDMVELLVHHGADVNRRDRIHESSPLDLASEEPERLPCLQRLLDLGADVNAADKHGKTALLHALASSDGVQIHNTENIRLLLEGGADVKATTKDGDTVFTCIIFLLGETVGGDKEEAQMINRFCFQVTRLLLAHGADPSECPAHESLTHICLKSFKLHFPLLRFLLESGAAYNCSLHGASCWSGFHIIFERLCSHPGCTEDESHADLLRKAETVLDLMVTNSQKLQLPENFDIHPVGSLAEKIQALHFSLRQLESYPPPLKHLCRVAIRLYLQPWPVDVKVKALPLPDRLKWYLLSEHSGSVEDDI
Sequence of UniProt P17707 (P17707 whole entry, looked up): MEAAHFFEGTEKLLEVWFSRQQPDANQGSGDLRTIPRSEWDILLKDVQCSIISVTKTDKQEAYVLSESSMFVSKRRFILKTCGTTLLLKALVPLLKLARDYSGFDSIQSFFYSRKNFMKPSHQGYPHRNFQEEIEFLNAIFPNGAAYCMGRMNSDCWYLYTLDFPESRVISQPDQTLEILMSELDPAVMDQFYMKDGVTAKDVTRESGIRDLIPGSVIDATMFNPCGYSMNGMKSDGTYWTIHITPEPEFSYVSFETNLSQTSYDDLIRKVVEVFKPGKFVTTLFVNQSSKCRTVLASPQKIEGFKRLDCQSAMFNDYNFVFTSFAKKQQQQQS

Target | log2 fold change [1] | log2 fold change [2] | log2 fold change [3] | log2 fold change [4] | log2 fold change [5] | log2 fold change [6] | log2 fold change [7] | log2 fold change [8] | log2 fold change [9] | log2 fold change [10]
ABL2 (UniProt P42684) | 0.233 | 0.222 | -0.002 | 0.11 | -0.05 | 0.009 | 0.039 | -0.128 | 0.254 | -0.02
ARHGEF1 (UniProt M0QZR4) | 0.014 | 0.004 | 0.023 | -0.025 | -0.041 | 0.014 | -0.08 | 0.013 | 0.009 | 0.018
ADK (UniProt P55263) | -0.052 | -0.036 | -0.054 | 0.458 (active) | 0.437 (active) | -0.027 | 0.044 | 0.155 | 0.043 | 0.343
AMPD3 isoform 4 (UniProt Q01432) | -0.021 | 0.005 | 0.017 | -0.033 | -0.026 | -0.029 | 0.1 | -0.046 | 0.043 | 0.024
ASB6 (UniProt Q9NWX5) | -0.249 | -0.039 | 0.109 | 0.651 (active) | -0.026 | -0.002 | 0.182 | 0.075 | -0.05 | -0.01
ANXA11 (UniProt P50995) | 0.02 | -0.013 | 0.002 | 0.024 | -0.031 | 0.044 | -0.049 | -0.01 | -0.009 | -0.017
AMD1 (UniProt P17707) | 0.096 | -0.01 | 0.064 | 0.036 | -0.014 | 0.117 | -0.129 | 0.127 | 0.013 | -0.002
APOB (UniProt P04114) | -0.006 | 0.039 | 0.03 | -0.009 | 0.026 | -0.189 | -0.224 (active) | 0.092 | 0.029 | 0.024
ACADS (UniProt P16219) | 0.023 | 0.017 | 0.006 | -0.039 | -0.016 | -0.02 | 0.016 | 0.003 | -0.026 | -0.026
ABI1 isoform 9 (UniProt Q8IZP0) | -0.021 | 0.005 | -0.01 | 0.052 | -0.038 | -0.001 | -0.116 | 0.217 | -0.029 | -0.019
AKAP8L (UniProt Q9ULX6) | -0.003 | 0.033 | -0.066 | -0.036 | -0.042 | 0.019 | -0.042 | -0.01 | 0.002 | 0.013
AFF4 (UniProt Q9UHB7) | 0.157 | -0.012 | -0.072 | 0.001 | -0.019 | 0.023 | -0.133 | -0.04 | -0.009 | 0.002
ANKRD54 (UniProt Q6NXT1) | -0.031 | 0.053 | -0.026 | 0.021 | 0.006 | -0.005 | 0.004 | 0.011 | -0.004 | 0.001
AK2 (UniProt P54819) | 0.014 | 0.062 | -0.013 | 0.029 | 0.013 | -0.009 | 0.119 | -0.008 | -0.015 | -0.038
ARHGAP6 (UniProt O43182) | 0.074 | 0.038 | 0.116 | -0.038 | -0.107 | -0.014 | 0.072 | -0.139 | 0.031 | -0.049
